The text below walks through data of PubChem BioAssay.

Structures are written as SMILES. “And” between values parts separate entries of the source, which are not always exact repeats. Identical values can stand only once. Records with an inconclusive call do not appear. The source made the active and inactive calls.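 How the source made its calls, unless noted: active means normalized viability below 100% at a tested concentration; inactive means the rest.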

Experiment [1] can be described thus: P. berghei load reduction in hepatocytes – cell-based, HepG2, luciferase luminescence, HepG2 viability, primary screen (AID 624349; in the data active means parasite load remaining mostly below about 12%, no sharp cut-off; inactive means mostly above about 10%;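 further: 100% = mean of DMSO negative control wells on the same plate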). Particulars: P. berghei liver stage in HepG2, luciferase luminescence, concentration not given here; parasite load remaining: stronger effect = lower value; viability: measured here: HepG2 viability without parasites.
Experiment [2] can be described thus: growth inhibition of DIPG cells – cell-based, MIPE4.0 library, CellTiter-Glo luminescence, qHTS (AID 1347066; cut-off not given, nearly all actives have AC50 up to about 30 µM;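 further: cells exposed to compound for 48 hours before readout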). As to conditions: SU-DIPG-VI viability, CellTiter-Glo ATP luminescence. (In general: ATP-based viability assays read luminescence as a measure of living cells.)
Experiment [3] can be described thus: growth inhibition of DIPG cells – cell-based, MIPE5.0 library, qHTS (AID 1347068; cut-off not given, nearly all actives have IC50 up to about 30 µM;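 on IC50: cells exposed to compound for 48 hours before viability readout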). As to conditions: SU-DIPG-XXV viability.
The nature of experiment [4]: compounds altering HSF1 focus formation in cells – imaging, Selleck Cancer Library (AID 1347162; in the data active means plate-normalised HSF1 focus index below about 0.46). As to conditions: human cells, HSF1 nuclear foci imaging, at 10 µM; SSMD: measured here: HSF1 foci SSMD mean; cell count: measured here: cell number; plate-normalised HSF1 focus index: stronger effect = lower value.
Experiment [5] can be described thus: JHH-DIPG-1 glioma cell viability, MIPE5.0 library, CellTiter-Glo luminescence, qHTS (AID 1347067; cut-off not given, nearly all actives have AC50 up to about 26 µM;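 further: cells exposed to compound for 48 hours before readout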). Particulars: JHH-DIPG-1 glioma viability, CellTiter-Glo ATP luminescence.
The nature of experiment [6]: liver-stage malaria parasite load reduction – cell-based, known kinase inhibitor set, luminescence, hepatoma host viability (AID 624392; call rule not given here;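 further: infected cells incubated roughly two days before readout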). As to conditions: Plasmodium liver stage in hepatoma cells, luciferase luminescence, concentration not given here; liver cell % of control: measured here: host liver cell viability; parasite % of control: stronger effect = lower value.
A short description of experiment [7]: viability loss in pontine glioma line – cell-based, SU-DIPG-XXV, MIPE5.0, CellTiter-Glo, qHTS, dose response (AID 1347065; cut-off not given, nearly all actives have AC50 up to about 26 µM;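 further: cells exposed to compound for 48 hours before ATP readout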). As to conditions: CellTiter-Glo ATP luminescence.
A short description of experiment [8]: viability loss with induced miR-34 in A549 – imaging, A549 dox-inducible miR-34, nuclei and caspase counts, primary screen (AID 1347080;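 active means compounds whose cell count with miR-34 switched on is under 0.7 times the count with it off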). As to conditions: A549 miR-34 inducible, Hoechst nuclei count, 48 h.
Experiment [9] is described as follows: MELAS cybrid and Rieske KO viability enhancers – cell-based, MELAS cybrids, Rieske KO mouse fibroblasts, CellTiter-Glo, primary screen (AID 1508586;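 active means mean z-score across replicates of 1.96 or higher in either the MELAS or the Rieske mutant cell line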;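 further: z relative to plate mean and SD of compound and empty wells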). As to conditions: low glucose.
Experiment [10] can be described thus: drug combination growth inhibition, ovarian cancer – cell-based, oncology-focused library, rucaparib conditional, profiling panel (AID 1508598). Particulars: patient-derived ovarian cancer cells, CellTiter-Glo viability, 144 h, stronger effect = lower value.

Turning to `NC(=O)c1ccc2nc(-c3ccc(Oc4ccc(Cl)cc4)cc3)[nH]c2c1`, in [1], the parasite load remaining was 38.6% (inactive) and the viability (commonly a read-out of living cells in per cent, often relative to untreated cells) stood at 91.3%. Besides, in [2], the compound was classed as inactive. Also, the call in [3] was inactive. For the same compound, in experiment [4], the SSMD stood at 0.89, the cell count came to 6720 and the plate-normalised HSF1 focus index is 1.06 (inactive).
For `CC(=O)O/N=C1\C(=O)N(Cc2cc(Cl)ccc2Cl)c2ccc(Cl)cc21`, in experiment [5], the AC50 (commonly the concentration at which the activity in the assay is half-maximal) is 23.5 µM (active). Besides, the IC50 – broadly, the concentration needed to halve the response being measured – in experiment [3] is 8.33 µM (active).
On to `NC(=O)c1nnn(Cc2cc(Cl)c(C(=O)c3ccc(Cl)cc3)c(Cl)c2)c1N`, for which the half-maximal activity concentration (AC50) in experiment [2] was 18.7 µM (active).
On to `COc1ccc2c(c1)C(c1ccc(F)cc1)=C(CN1CCCC1)CO2`, for which the compound was called inactive in experiment [5] and in [3].
As for `O=C(Nc1cccnc1)c1cc(-c2ccnc(F)c2)ccc1OCc1ccccc1`, the AC50 in [5] is 18.6 µM (active).
For `CCC(=O)N[C@H]1CC[C@H](C(=O)N(C)c2ccc(-c3nc4ccccc4o3)cc2)C1`, the compound was called inactive in [2] and in experiment [5].
For `CC1Cc2ccccc2N1C(=O)Cc1nc(N2CCOCC2)cc(=O)[nH]1` (stereo not drawn), the result in [5] was inactive.
Regarding `CC1CCN(c2cc(N3CCN(C)CC3)ccc2NC(=O)c2cc(C#N)c[nH]2)CC1`, the compound was called inactive in experiment [2] and in experiment [3].
On to `Cc1cccc(/C=N/Nc2cc(N3CCOCC3)nc(OCCc3ccccn3)n2)c1`, for which, in [5], the outcome was inactive.
In the case of `S=C(NCc1ccc2c(c1)OCO2)N1CCN(c2ncnc3c2oc2ccccc23)CC1`, the liver cell % of control in experiment [6] is 79.8% and 74.8% and 83.5%. In addition, the parasite % of control in experiment [6] is 3.34% (inactive) and 4.31% (inactive) and 22.8% (inactive). For the same compound, the AC50 in experiment [7] was 18.6 µM (active). Besides, the fold change in experiment [8] (stronger effect = lower value, cell number ratio, induced over uninduced) was 0.868 (inactive); in experiment [8] (measured here: relative caspase fold change +Dox/-Dox), 1.07. The cell count in [8] (measured here: total cells with miR-34 induction, stronger effect = lower value) is 3980; in experiment [8] (measured here: total cells without miR-34 induction), 4580; in experiment [4], 7510. In [4], this compound returned an SSMD of 2.08. Besides, in experiment [4], the plate-normalised HSF1 focus index was 1.08 (inactive). Besides, the z-score in experiment [9] (MELAS cybrid survival, CellTiter-Glo 48 h, stronger effect = higher value) is -0.551 (inactive); in [9] (Rieske KO mouse fibroblast survival, CellTiter-Glo 72 h), 0.864. The viability in [10] (at 0.000305 µM, OCI-C5x cells, with rucaparib 10 µM, 100% = cells with rucaparib alone) was 112% (inactive); in experiment [10] (at 0.000305 µM, OCI-C5x cells, without rucaparib) it was 101% (inactive); in experiment [10] (at 0.000305 µM, OCI-P5x cells, with rucaparib 20 µM, 100% = cells with rucaparib alone), 89.7% (active); in experiment [10] (at 0.000305 µM, OCI-P5x cells, without rucaparib) it was 92.1% (active); in experiment [10] (at 0.00122 µM, OCI-C5x cells, with rucaparib 10 µM, 100% = cells with rucaparib alone), 117% (inactive); in experiment [10] (at 0.00122 µM, OCI-C5x cells, without rucaparib), 100% (inactive). Further, the viability in experiment [10] (at 0.00122 µM, OCI-P5x cells, with rucaparib 20 µM, 100% = cells with rucaparib alone) was 96.6% (active); in experiment [10] (at 0.00122 µM, OCI-P5x cells, without rucaparib), 98.2% (active); in experiment [10] (at 0.00488 µM, OCI-C5x cells, with rucaparib 10 µM, 100% = cells with rucaparib alone) it was 109% (inactive); in experiment [10] (at 0.00488 µM, OCI-C5x cells, without rucaparib) it was 104% (inactive); in experiment [10] (at 0.00488 µM, OCI-P5x cells, with rucaparib 20 µM, 100% = cells with rucaparib alone), 97.2% (active); in [10] (at 0.00488 µM, OCI-P5x cells, without rucaparib), 95.2% (active). Also, the viability in [10] (at 0.0195 µM, OCI-C5x cells, with rucaparib 10 µM, 100% = cells with rucaparib alone) was 105% (inactive); in [10] (at 0.0195 µM, OCI-C5x cells, without rucaparib), 98.9% (active); in experiment [10] (at 0.0195 µM, OCI-P5x cells, with rucaparib 20 µM, 100% = cells with rucaparib alone) it was 109% (inactive); in experiment [10] (at 0.0195 µM, OCI-P5x cells, without rucaparib) it was 105% (inactive); in [10] (at 0.0781 µM, OCI-C5x cells, with rucaparib 10 µM, 100% = cells with rucaparib alone), 115% (inactive); in experiment [10] (at 0.0781 µM, OCI-C5x cells, without rucaparib) it was 111% (inactive). The viability in [10] (at 0.0781 µM, OCI-P5x cells, with rucaparib 20 µM, 100% = cells with rucaparib alone) was 110% (inactive); in [10] (at 0.0781 µM, OCI-P5x cells, without rucaparib) it was 101% (inactive); in experiment [10] (at 0.313 µM, OCI-C5x cells, with rucaparib 10 µM, 100% = cells with rucaparib alone) it was 110% (inactive); in experiment [10] (at 0.313 µM, OCI-C5x cells, without rucaparib) it was 111% (inactive); in [10] (at 0.313 µM, OCI-P5x cells, with rucaparib 20 µM, 100% = cells with rucaparib alone) it was 105% (inactive); in experiment [10] (at 0.313 µM, OCI-P5x cells, without rucaparib), 104% (inactive). For the same compound, the viability in experiment [10] (at 1.25 µM, OCI-C5x cells, with rucaparib 10 µM, 100% = cells with rucaparib alone) is 118% (inactive); in experiment [10] (at 1.25 µM, OCI-C5x cells, without rucaparib), 107% (inactive); in experiment [10] (at 1.25 µM, OCI-P5x cells, with rucaparib 20 µM, 100% = cells with rucaparib alone), 103% (inactive); in experiment [10] (at 1.25 µM, OCI-P5x cells, without rucaparib) it was 103% (inactive); in experiment [10] (at 5 µM, OCI-C5x cells, with rucaparib 10 µM, 100% = cells with rucaparib alone) it was 128% (inactive); in experiment [10] (at 5 µM, OCI-C5x cells, without rucaparib) it was 129% (inactive). The viability in experiment [10] (at 5 µM, OCI-P5x cells, with rucaparib 20 µM, 100% = cells with rucaparib alone) is 101% (inactive); in experiment [10] (at 5 µM, OCI-P5x cells, without rucaparib), 101% (inactive).
